Measured values from PubChem BioAssay (Tox21).
Results filed as inconclusive are left out. Unmarked numbers belong to inactive results. Active and inactive are the calls of the source. Calls follow the shape of the dose curve; as a rule, active = well fitted activation curve with a large enough effect in the signal ratio in the repeat runs (not every such curve was filed as active); inconclusive = weak or mixed curves, or effect the other way; inactive = flat fitted curve, though single readings scatter; the % refers to the signal ratio.

assay: qHTS assay to identify small molecule agonists of the endoplasmic reticulum stress response signaling pathway (AID 1159516); conditions: ESRE-bla HeLa, ER stress beta-lactamase reporter, 5 h; series mostly up to 61 µM
Text: National Center for Advancing Translational Sciences [NCATS]
NIH Chemical Genomics Center [NCGC]
U.S. Environmental Protection Agency [EPA]
National Institutes of Environmental Health Sciences [NIEHS]
National Toxicology Program [NTP]
U.S. Food and Drug Administration [FDA]
Endoplasmic Reticulum (ER) plays an important role in cellular signaling, protein folding/maturation, stress response, lipid biosynthesis, calcium storage and release etc. Under stress conditions, proteins in ER misfold or unfold, and leading to the expression of ER stress responsive genes. ER stress has been associated with a variety of pathophysiological conditions such as cancer, inflammation, neurodegenerative diseases, diabetes, ischemic heart disease etc. To identify the compounds that induce ER stress response, an ER stress reporter cell line, CellSensor ESRE-bla HeLa (Life Technologies, Carlsbad, CA) containing a beta-lactamase reporter gene under control of the Endoplasmic reticulum Stress Response Element (ESRE) was used to screen Tox21 10K compound library.
Tox21 Assay Protocol Summary:
ESRE-bla HeLa cells were dispensed at 1,500 cells/6 uL of assay medium per well into black wall/clear-bottom 1536-well plates using a Multidrop Combi (ThermoFisher Scientific, Waltham, MA) dispenser. After the assay plates were incubated at 37 C and 5% CO2 for an overnight, 23 nL of compounds dissolved in DMSO, positive controls or DMSO only was transferred to the assay plate by a Pintool station (Kalypsys, San Diego, CA). The assay plates were incubated at 37 C and 5% CO2 for 5 hr. One uL of LiveBLAzer B/G FRET substrate (Life Technologies) was added using a Flying Reagent Dispenser (Aurora Discovery, San Diego, CA) and the plates were incubated at room temperature for 2 hr. Fluorescence intensity (405 nm excitation, 460 nm and 530 nm emissions) was measured using an Envision plate reader (PerkinElmer, Shelton, CT).
% is scaled to controls: 0 for no effect and ±100 for the full control effect.

Q: For CCN[C@@H]1C[C@H](N)[C@@H](OC2OC(CN)=CCC2N)[C@H](O)[C@H]1O[C@H]1OC[C@](C)(O)[C@H](NC)[C@H]1O (stereo not given in full), which activation is on record?
A: 0.974% [at 0.628 µM]

Q: For CCOc1ccccc1OCC, which outcome is on record?
A: inactive

Q: For COCCOC[C@H](CC1(C(=O)NC2CCC(C(=O)O)CC2)CCCC1)C(=O)Oc1ccc2c(c1)CCC2 (stereo not given in full), which outcome is on record?
A: inactive

Q: Which outcome does the source give for NC(=O)N1c2ccccc2CC(=O)c2ccccc21 here?
A: inactive

Q: With CC1CCC(CO)CC1 (stereo not given) as the compound, how does the outcome read?
A: inactive

Q: Which outcome does the source give for C[N+]1(C)[C@@H]2CC(OC(=O)[C@H](CO)c3ccccc3)C[C@H]1[C@@H]1O[C@@H]12 (stereo not given in full) here?
A: inactive

Q: Which outcome does the source give for NS(=O)(=O)Cc1noc2ccccc12 here?
A: inactive

Q: Which outcome does the source give for CO/N=C(\C(=O)N[C@@H]1C(=O)N2C(C(=O)O)=C(CSc3nc(=O)c(O)nn3C)CS[C@H]12)c1csc(N)n1 here?
A: inactive

Q: For CC(C)(C#N)Nc1nc(Cl)nc(NC2CC2)n1, which outcome is on record?
A: inactive

Q: With Cc1cc(C)c(N=Nc2c(O)c(S(=O)(=O)O)cc3cc(S(=O)(=O)O)ccc23)cc1C as the compound, how does the activation read?
A: -3.13% [at 6.95 µM]

Q: For CC(=O)Nc1ccc(OCC(O)CNC(C)C)cc1 (stereo not given), which outcome is on record?
A: inactive

Q: Which outcome does the source give for C=CCCCCCCCCC(=O)OCC here?
A: inactive

Q: Which outcome does the source give for CCN(CC#N)c1cccc(C)c1 here?
A: inactive

Q: With CCCCN1C=CN(C)C1 as the compound, how does the outcome read?
A: inactive

Q: Which outcome does the source give for CCN(Cc1ccccc1)c1ccccc1 here?
A: inactive

Q: With NC(=O)Cc1cccc2ccccc12 as the compound, how does the outcome read?
A: inactive

Q: With CC(C)(C)C(=O)c1ccccc1 as the compound, how does the outcome read?
A: inactive

Q: For CC(C)c1ccc2ncccc2c1, which outcome is on record?
A: inactive

Q: With O=C(CO)[C@@H](O)[C@H](O)[C@H](O)CO as the compound, how does the outcome read?
A: inactive

Q: Which outcome does the source give for CNC(=O)Nc1ccc(Cl)c(Cl)c1 here?
A: inactive

Q: For C=CCOCC(O)CO (stereo not given), which outcome is on record?
A: inactive

Q: For CCCCCCCCCCCCSC, which outcome is on record?
A: inactive

Q: With O=C(O)Cc1csc(-c2ccc(Cl)cc2)n1 as the compound, how does the outcome read?
A: inactive

Q: With C[N+]1(C)CCCC(OC(=O)C(O)(c2ccccc2)c2ccccc2)C1 (stereo not given) as the compound, how does the outcome read?
A: inactive

Q: Which outcome does the source give for CN(C)C(=O)Oc1cccc([N+](C)(C)C)c1 here?
A: inactive

Q: For Nc1c2c(nc3c1CCC3)CCCC2, which outcome is on record?
A: inactive

Q: Which outcome does the source give for c1ccc(Cc2ccccc2)cc1 here?
A: inactive

Q: For CCOC(=O)CCC(=O)OCC, which outcome is on record?
A: inactive

Q: Which outcome does the source give for CC(=O)O[C@@]12CO[C@@H]1C[C@H](O)[C@@]1(C)C(=O)[C@H](O)C3=C(C)[C@@H](OC(=O)[C@H](O)[C@@H](NC(=O)OC(C)(C)C)c4ccccc4)C[C@@](O)([C@@H](OC(=O)c4ccccc4)[C@H]21)C3(C)C here?
A: inactive

Q: With CCCCN(CCC(=O)OCC)C(C)=O as the compound, how does the outcome read?
A: inactive

Q: Which outcome does the source give for C=CC(=O)OCCCl here?
A: inactive

Q: With O=C(O)CCSCCC(=O)O as the compound, how does the outcome read?
A: inactive

Q: Which outcome does the source give for CN1CCC(=C2c3ccccc3CCc3cccnc32)CC1 here?
A: inactive

Q: Which outcome does the source give for C[N+]1(CC2COC(c3ccccc3)(c3ccccc3)O2)CCCCC1 (stereo not given) here?
A: inactive

Q: With COc1ccccc1OCC1CNC(=O)O1 (stereo not given) as the compound, how does the outcome read?
A: inactive

Q: For NC(=O)N[C@@H](CCC(=O)O)C(=O)O, which outcome is on record?
A: inactive

Q: For CC(=O)N1C[C@H](O)C[C@H]1C(=O)O, which outcome is on record?
A: inactive

Q: Which outcome does the source give for Clc1cc(Cl)c(Cl)nc1Cl here?
A: inactive

Q: With CC(=O)OCC(=O)[C@@]1(O)[C@H](C)C[C@H]2[C@@H]3CCC4=CC(=O)C=C[C@]4(C)[C@@]3(F)[C@@H](O)C[C@@]21C as the compound, how does the outcome read?
A: inactive

Q: For CCCCCCCCN1CCCC1=O, which outcome is on record?
A: inactive
